# Source: PubChem BioAssay AID743269 (The Scripps Research Institute Molecular Screening Center, 2014)
# Among all 370,000 compounds or so, about 2,400 (0.65%) were called active. For the sample, actives were picked, then their nearest neighbours and some compounds at random. Values without a mark were called inactive.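 The calls were made as follows: active = inhibition above the screen-wide mean plus 3 SD (cut at about 13% in these data); inactive = the rest.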
# System: HIV-1 integrase (with human LEDGF/p75)
# Test: blockers of LEDGF/p75-dependent integrase strand transfer – biochemical, TR-FRET, high throughput, primary screen (AID 743269);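 also: signal is the Cy5 over europium emission ratio at 671 and 618 nm; 0% = plate median of compound wells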
# Conditions: TR-FRET IN-LEDGF/p75 DNA integration, Eu/Cy5; at 3.7 µM; stronger effect = higher value
row,SMILES,inhibition
1,Brc1ccc2c(c1)CNCc1cnnn1-2,6.88%
2,C[N+]12CN3CN(CN(C3)C1)C2,-0.49%
3,COc1ccc2c(c1)[C@@]13CCCCC1[C@@H](C2)NCC3 (stereo not given in full),-1.92%
4,COc1cc(OC)cc(C(=O)NCCN2CCC3(CC2)C(=O)NCN3c2ccccc2)c1,4.72%
5,CS(=O)(=O)N1CCC2CCNC2C1 (stereo not given),-2.54%
6,Cc1cc(C=C2C(=O)NC(=O)NC2=O)c(C)n1-c1ccncc1,3.8%
7,Cc1ccnc(-n2c(C)cc(/C=C3\C(=O)NC(=S)N(C)C3=O)c2C)c1,1.59%
8,O=C(N/N=C/c1c(O)n(C2CC2)c(=S)[nH]c1=O)c1ccccc1,-7.23%
9,COP(=O)(Sc1ccccc1)C(Cc1ccccc1)NC(=O)OCc1ccccc1 (stereo not given),4.08%
10,O=P(OC1=CCCCC1)(c1ccccc1)c1ccccc1,6.63%
11,CCOc1cccc(=NC2CCCCC2)c2c(C)[nH]c(C)c12,36.3% (active)
12,CCC(C)NC1(c2ccccc2)CCCCC1 (stereo not given),2.52%
13,CCOC(=O)c1cccc(C2=C(CNC(=O)c3ccncc3)[C@H]3CC[C@@H](C2)N3Cc2ccccc2)c1,-5.73%
14,CO[C@H]([C@H](C)/C=C/N(C)C=O)[C@@H](C)C(=O)CC[C@H](C)[C@H](O)[C@H](C)[C@H]1OC(=O)/C=C/C(C)=C/[C@H](O)[C@H](OC)C[C@@H]2C=CC[C@@H](C[C@H](OC)[C@@]3(CO3)[C@@H](OC)C[C@@H](OC)[C@@H]1C)O2,0.17%
15,CC(C)Nc1nc(Cl)nc(NC(C)C)n1,-1.42%
16,CCOC(=O)c1c(N)n(Cc2ccccc2)c2nc3ccccc3nc12,32.8% (active)
17,O=C1NC(=O)N(Cc2ccco2)C(=O)/C1=C\c1ccc(-c2ccc(F)cc2)o1,73.2% (active)
18,COc1ccc(N2C(=O)/C(=C/c3ccco3)C(=O)NC2=S)cc1,59.1% (active)
19,O=S(=O)(c1ccccc1)N1CCC2CCNC2C1 (stereo not given),5.81%
20,Cc1cccc(-n2c(O)c(C=NC34CN5CN(CN(C5)C3)C4)c(=O)[nH]c2=O)c1,-3.72%
21,CCN(CC)C(=O)[C@@H]1C=C2c3cccc4[nH]c(Br)c(c34)C[C@H]2N(C)C1,1.36%
22,Cc1cc(/C=C2/C(=O)NC(=O)N(Cc3ccco3)C2=O)c(C)n1-c1ccc(C(=O)O)cc1,86% (active)
23,Cc1ccccc1CCC[C@@H](CC1CCCCC1)CN(C)C(=O)Oc1ccccc1,-1.47%
24,Cc1cc(N2CCNC[C@@H]2C)ccc1N1CC[C@H](O)C1,7.07%
25,Cc1c(C(=O)O)cccc1-n1c(C)cc(/C=C2\C(=O)NC(=O)N(c3ccc4c(c3)OCO4)C2=O)c1C,15.4% (active)
26,COC(=O)C(O)(c1ccc(NC(=O)c2ccco2)c(OC)c1)C(F)(F)F (stereo not given),-2.33%
27,Clc1ccc([C@@H]2CC3CCC2N3)cn1 (stereo not given in full),4.15%
28,CCC(C)(O)C(=O)OC1C(=O)OC2CC3C(C)=CC(=O)C(O)C3(C)C3C4(O)OCC23C1C(C)C4O (stereo not given),-3.3%
29,CCN1C(=O)C(=Cc2c(C)n(CC(=O)NCC3CCCO3)c3ccccc23)C(=O)N(CC)C1=S (stereo not given),-2.24%
30,COc1cc(Cn2c(N)c(C(=O)NCc3ccco3)c3nc4ccccc4nc32)cc(OC)c1OC,1.57%
